In PubChem BioAssay AID589 (National Center for Advancing Translational Sciences (NCATS), 2007):
“And” between values parts separate entries of the source, which are not always exact repeats. Equal entries are not always repeated. The whole screen tested about 59,000 compounds, of which about 6,200 (11%) were called active. Not shown: some 9% with an inconclusive outcome. Cut-off read from the data, not from the text of the source: active = max dye-equivalent concentration above about 10 nM; inconclusive = mostly about 1.1 nM to 9.6 nM; inactive = weaker than that. The sample as a whole holds a higher share of actives than the screen did.

Test: qHTS Assay for Spectroscopic Profiling in 4-MU Spectral Region
Settings: compound autofluorescence, 340/450 nm, 4-MU equivalents; hits give high values
In short: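 Compounds in 100 mM Tris, pH 8.0, sat 15 min at room temperature before fluorescence was read at 340 nm excitation/450 nm emission; a per-plate six-point 4-MU standard curve converted signals to dye-equivalent concentration at each compound concentration.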

Row | Structure (SMILES) | max dye-equivalent concentration
1 | CC1CCc2sc3nc(N4CCN(CCO)CC4)n4ncnc4c3c2C1 (centres undefined) | inactive
2 | c1ccc2[nH]c(NCCN3CCOCC3)nc2c1 | inactive
3 | COc1ccc(CCN(C)CCN2C(=O)c3ccccc3C2=O)cc1OC | inactive
4 | CCCSC1=C(C#N)C(c2ccccc2C)C(C(=O)OC)C(=O)N1 (centres undefined) | inactive
5 | Oc1ccccc1CNCc1ccccc1O | inactive
6 | CCCOC(=O)Cc1c(O)c2ccccc2[nH]c1=O | inactive
7 | CCCCOc1ccc(-c2ncc(C(=O)OCC)c(N)n2)cc1 | inactive
8 | COc1c(C)c2c(c(O)c1C/C=C(\C)CCC(=O)O)C(=O)OC2 | 7e-08 M (active) and 1.5e-08 M (active)
9 | COc1cccc(Nc2ncc3ncc(=O)n(C4CC4)c3n2)c1 | inactive
10 | Cc1ccc(S(=O)(=O)N2CCC(C(=O)N[C@@H](C)C(=O)NCc3ccccc3)CC2)cc1 | inactive
11 | CCCOc1ccccc1-c1nc(SCCC(=O)O)n[nH]1 | inactive
12 | c1ccc(-c2cn3cccnc3n2)cc1 | 5.1e-06 M (active)
13 | CCC(C)Sc1nc2c(c(=O)[nH]c(=O)n2C)n1CC(O)COc1cccc2ccccc12 (centres undefined) | inactive
14 | COc1ccccc1Nc1ncnc2c1oc1ccccc12 | 7.3e-08 M (active)
15 | CCOC(=O)c1csc(NC(=O)c2ccc(S(=O)(=O)N3CCCC3)cc2)n1 | inactive
16 | CCOC(=O)NCc1ccc2c(c1)OCO2 | inactive
17 | COc1ccccc1NC(=O)C1=C(C)Nc2nnnn2C1c1cccc(Br)c1 (centres undefined) | inactive
18 | COc1ccc(N2C(=O)CCC(C(=O)N(C)C3CCCCC3)C2c2ccc(OC)c(OC)c2)cc1 (centres undefined) | inactive
19 | C=CCOc1ccc(C2/C(=C(\O)c3c(C)[nH]c(C(=O)OC)c3C)C(=O)C(=O)N2CCN(C)C)cc1 (centres undefined) | inactive
20 | CCOc1cc(-c2noc(CCC(=O)N3CCOCC3)n2)ccc1OC | inactive
21 | COc1ccc(OC)c(S(=O)(=O)Nc2ccccc2F)c1 | 6.6e-08 M (active)
22 | CC(=O)Nc1ccc(-c2cn3cccnc3n2)cc1 | 6.1e-06 M (active)
23 | O=C(CCC(=O)N1CCN(S(=O)(=O)c2ccccc2)CC1)NC1CCCc2ccccc21 (centres undefined) | inactive

Row | Structure (SMILES) | max dye-equivalent concentration
24 | N#CC1=C(N)C(C#N)(C#N)[C@H](c2ccsc2)[C@H]2COCC=C12 | 1.3e-08 M (active)
25 | COc1ccc(CCN(Cc2cc3cccc(C)c3[nH]c2=O)C(=O)N2CCCC2)cc1OC | inactive
26 | Cc1nc(SCC(=O)Nc2cc(C)on2)c2c3c(sc2n1)CCCC3 | inactive
27 | O=C(CC1N=C2c3ccccc3N=C(SCc3ccccc3Cl)N2C1=O)NCc1ccco1 (centres undefined) | 1.8e-08 M (active)
28 | Nc1nc2c(ncn2[C@H]2CC[C@@H](CO)O2)c(=O)n1C(=O)c1ccccc1 | inactive
29 | CCOC(=O)C1=C(CNC2CCCCC2)NC(=O)NC1c1cc(C)ccc1C (centres undefined) | inactive
30 | O=C1CC2(CCCCC2)Oc2ccc(OCC(=O)N3CCOCC3)cc21 | 1.2e-06 M (active)
31 | Cc1ccc(Cc2cncc(O)c2)cc1S(=O)(=O)O | inactive
32 | Cc1ccc(C)c(N(CC(=O)NCc2ccco2)C(=O)CCC(=O)Nc2ccccn2)c1 | inactive
33 | CSc1ccc(S(=O)(=O)NCc2ccc(Cl)cc2)cc1 | inactive
34 | CCOC(=O)CCc1c(C)c(C#N)c2[nH]c3ccccc3n2c1=O | 5.3e-06 M (active)
35 | C=CCn1c2ccccc2c2nnc(SC(CC)C(=O)Nc3nc(C)c(C(=O)OCC)s3)nc21 (centres undefined) | 4.6e-08 M (active)
36 | COc1ncnc2c1N=C1CC(C)(C)CC(N)=C1S2 | inactive
37 | CCOC(=O)N1CCN(C(=O)CN(C2CCCCC2)S(C)(=O)=O)CC1 | inactive
38 | CCOC(=O)N1CCN(CC(=O)c2ccc3c(c2)CCN3)CC1 | 1.2e-08 M (active)
39 | CN(C(=O)COc1nnc(-c2cccs2)c(-c2cccs2)n1)c1ccccc1 | inactive
40 | CCCn1c(=O)c(-c2ccccc2)c(O)c2ccccc21 | inactive
41 | CCN1C(=O)/C(=C\N2CCN(c3cccc(Cl)c3)CC2)SC1=S | inactive
42 | O=C(NCCc1ccccn1)c1ccc(COc2ccccc2)o1 | inactive
43 | CCc1nc2ccccc2n(CCOCCOCCn2c(=O)c(CC)nc3ccccc32)c1=O | 3.4e-08 M (active)
44 | O=C(O)c1nn(-c2ccc(Cl)cc2)c2c1C(=O)c1ccccc1C2=O | inactive
45 | O=C(c1ccco1)N1CCN(C(=O)c2ccc(COc3ccc(F)cc3)o2)CC1 | inactive
46 | O=C(NCc1ccccn1)Nc1ccc(F)cc1 | inactive

Row | Structure (SMILES) | max dye-equivalent concentration
47 | CSCCC(NS(=O)(=O)/C=C/c1ccccc1)C(=O)N1CCC(C)CC1 (centres undefined) | inactive
48 | COc1cc(C2C(C(=O)c3ccc(C)o3)=C(O)C(=O)N2Cc2cccnc2)ccc1O (centres undefined) | inactive
49 | COc1ccc(-n2c(=O)c(-c3cn(C)c4ccccc34)nc3cnc(OC)nc32)cc1 | inactive
50 | Cc1c(C(=O)NCCN2CCOCC2)sc2nc(-c3ccc(F)cc3)cn12 | inactive
51 | NC(=O)CSC1=Nc2ccccc2C2=NC(CCC(=O)NCc3ccc(F)cc3)C(=O)N12 (centres undefined) | 4.6e-07 M (active)
52 | O=S(=O)(c1ccc(Sc2nnc3ccccn23)nc1)N1CCOCC1 | inactive
53 | COc1c(F)c(F)c(-c2csc(N)n2)c(F)c1F | 1.5e-08 M (active)
54 | CCOC(=O)Cn1c(SC)nc2sc3c(c2c1=O)CC(C)(C)OC3 | inactive
55 | Cc1cc(C)c(C(=O)CN2C(=O)CCC2=O)cc1C | inactive
56 | Cc1cc(OCC(=O)O)c(Cl)cc1Cl | inactive
57 | CCOC(=O)N1CCC(C(N)=O)CC1 | inactive
58 | CCOC(=O)CCc1c(C)c2ccc(OCc3nn[nH]n3)c(C)c2oc1=O | 2.4e-08 M (active)
59 | Cc1ccnc(NC(=O)c2ccc(NC(=O)c3ccco3)cc2)c1 | inactive
60 | CCN(CC)S(=O)(=O)c1cc(C(=O)Nc2ccccn2)ccc1C | inactive
61 | CSc1nnc(-c2ccncc2)n1CCCN1CCCC1=O | inactive
62 | COc1cc(C2C(C#N)=C(C)NC3=C2C(=O)CC(C)(C)C3)ccc1O (centres undefined) | 1.3e-08 M (active)
63 | O=C(NC1CCCCC1)n1c(=O)oc2cc(S(=O)(=O)N3CCCCC3)ccc21 | inactive
64 | C/C(Cl)=C\Cn1c(Nc2cccc(C)c2)nc2c1c(=O)n(C)c(=O)n2C | inactive
65 | O=C(CC1NCCNC1=O)Nc1ccc(Oc2ccccc2)cc1 (centres undefined) | inactive
66 | O=C(Nc1c2c(nn1-c1ccc(F)cc1)CS(=O)C2)C12CC3CC(CC(C3)C1)C2 (centres undefined) | inactive
67 | O=S(=O)(O)c1nc2ccccc2n1Cc1ccc(Cl)cc1 | inactive
68 | CC1=C(C(=O)Nc2ccccc2)C(c2cccs2)C(C#N)=C(SCC#N)N1 (centres undefined) | inactive
69 | COc1ccccc1NC(=O)C1=C(C)Nc2ncnn2C1c1ccc(C)o1 (centres undefined) | inactive
